The panel holds about 79,000 compounds, 15% with a hit somewhere; the sample as a whole holds those more often. Activity calls are given as the source filed them. Rule as the data show it: active = growth inhibition above about 70%; inactive = the rest.
Tests used:
[1] = NCI Yeast Anticancer Drug Screen. Data for the rad52 strain (AID 147);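 also: 0% = growth of vehicle-treated control cultures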; details: S. cerevisiae rad52 mutant growth inhibition, active compounds read high
Summary of the method: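 Genetically altered yeast (DNA damage repair defect) treated with compound; inhibition calculated relative to vehicle.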

[2] = NCI Yeast Anticancer Drug Screen. Data for the wt1 strain (AID 149);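 also: 0% = growth of vehicle-treated wt1 cultures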; details: S. cerevisiae wt1 strain (SPY 50644) growth inhibition, active compounds read high
Summary of the method: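 wt1 yeast, compound-treated; % growth inhibition vs vehicle control.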

[3] = NCI Yeast Anticancer Drug Screen. Data for the rad50EPP+ strain (AID 151);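 also: 0% = growth of vehicle-treated control cultures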; details: S. cerevisiae rad50 mutant strain, active compounds read high
Summary of the method: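 Strain rad50EPP+; compound exposure; % growth inhibition vs vehicle.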

[4] = NCI Yeast Anticancer Drug Screen. Data for the mgt1 strain (AID 153); details: S. cerevisiae mgt1 mutant growth inhibition, active compounds read high
Summary of the method: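 Read-out: yeast growth inhibition vs vehicle control. Strain mgt1, drawn from a panel altered in DNA damage repair or cell cycle control.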

[5] = NCI Yeast Anticancer Drug Screen. Data for the rad50 strain (AID 155);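 also: 0% = growth of vehicle-only cultures of the same strain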; details: S. cerevisiae rad50 strain growth inhibition, active compounds read high
Summary of the method: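 Genetically altered yeast (DNA repair pathway); compound treatment; growth inhibition vs vehicle ctrl.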

[6] = NCI Yeast Anticancer Drug Screen. Data for the mec2-1 strain (AID 157); details: S. cerevisiae mec2-1 strain, active compounds read high
Summary of the method: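 Cells of the genetically defined mec2-1 yeast strain are incubated with test compound. Inhibition of growth is calculated against vehicle-treated controls.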

[7] = NCI Yeast Anticancer Drug Screen. Data for the rad14 strain (AID 159);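 also: 0% = growth of vehicle-treated control cultures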; details: S. cerevisiae rad14 strain growth inhibition, active compounds read high
Summary of the method: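 Test compounds were applied to a repair-deficient yeast strain. Its growth was then compared with that of cultures given vehicle alone, and inhibition was expressed relative to those controls.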

[8] = NCI Yeast Anticancer Drug Screen. Data for the sgs1 mgt1 strain (AID 161);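 also: 0% = growth of cultures given vehicle only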; details: S. cerevisiae sgs1 mgt1 strain, active compounds read high
Summary of the method: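 Inhibition of yeast growth, normalised to vehicle-treated controls, is reported for a strain bearing genetic alterations in DNA damage repair.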

[9] = NCI Yeast Anticancer Drug Screen. Data for the CLN2oe strain (AID 163);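 also: 0% = growth of vehicle-only control cultures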; details: S. cerevisiae CLN2oe strain, active compounds read high
Summary of the method: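 Strain altered in cell-cycle control, incubated with compound; growth compared to solvent-treated controls.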

[10] = NCI Yeast Anticancer Drug Screen. Data for the cln2 rad14 strain (AID 165);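 also: 0% = growth equal to vehicle treated cultures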; details: S. cerevisiae cln2 rad14 strain, active compounds read high
Summary of the method: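 The screen exposed genetically defined yeast (cln2 rad14) to test compounds and scored growth inhibition relative to vehicle-treated controls.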

[11] = NCI Yeast Anticancer Drug Screen. Data for the bub3 strain (AID 167); details: S. cerevisiae bub3 mutant strain, active compounds read high
Summary of the method: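 Yeast carrying a defined mutation is treated with each compound, and growth is compared with that of vehicle-exposed cells to give inhibition.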

[12] = NCI Yeast Anticancer Drug Screen. Data for the wt2 strain (AID 169);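 also: 0% = growth of vehicle-treated yeast cultures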; details: S. cerevisiae wt2 strain growth inhibition, active compounds read high
Summary of the method: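 Steps: yeast strain treated with compound; growth recorded; inhibition calculated relative to cultures given vehicle alone.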

[13] = NCI Yeast Anticancer Drug Screen. Data for the mlh1 strain (AID 171);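 also: 0% = growth of vehicle-treated control cultures of the same strain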; details: S. cerevisiae mlh1 strain growth inhibition, active compounds read high
Summary of the method: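 Yeast screen: mutant strain plus compound, growth scored against vehicle control wells.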

[14] = NCI Yeast Anticancer Drug Screen. Data for the sgs1 strain (AID 173);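 also: 0% = growth of vehicle-only control cultures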; details: S. cerevisiae sgs1 mutant, active compounds read high
Summary of the method: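 Inhibition of yeast growth served as the measure. The mutant strain was treated with each compound, and growth was normalised to cultures receiving vehicle alone.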

[15] = NCI Yeast Anticancer Drug Screen. Data for the mlh1 rad18 strain (AID 175); details: S. cerevisiae mlh1 rad18 strain growth inhibition, active compounds read high
Summary of the method: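 Compound-treated yeast growth, normalised to vehicle controls. Strain bears defined DNA repair mutations.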

[16] = NCI Yeast Anticancer Drug Screen. Data for the rad18 strain (AID 177); details: S. cerevisiae rad18 mutant growth inhibition, active compounds read high
Summary of the method: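 Inhibition values reflect reduced yeast growth compared with vehicle-treated controls, using a strain engineered with a DNA damage repair defect.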

[17] = at 5.0 µM (retest, dose inferred, filed as 0.5)
[18] = at 50.0 µM (retest, dose inferred, filed as 5.0)

Measured: growth inhibition

Nc1cc(Cl)ccc1Nc1ccccc1
active: [2]; at 100.0 µM 94% | [4]; at 100.0 µM 85% | [5]; [18] 99% | [5]; at 50.0 µM 79.2% | [5]; at 100.0 µM 93% | [6]; [18] 99% | [6]; at 50.0 µM 79.8% | [6]; at 100.0 µM 92% | [7]; at 100.0 µM 87% | [8]; [18] 91% | [8]; at 50.0 µM 83.5% | [9]; at 100.0 µM 84% | [10]; [18] 95% | [11]; [18] 92% | [11]; at 50.0 µM 84% | [11]; at 100.0 µM 93% | [12]; at 100.0 µM 95% | [13]; at 100.0 µM 79% | [14]; at 100.0 µM 89% | [15]; [18] 99% | [15]; at 50.0 µM 84% | [16]; at 100.0 µM 85%
inactive: [1]; at 1.2 µM -25% | [1]; at 3.7 µM -22% | [1]; at 11.0 µM -27% | [1]; at 33.0 µM -18% | [1]; at 100.0 µM 68% | [2]; at 1.2 µM -31% | [2]; at 3.7 µM -26% | [2]; at 11.0 µM -25% | [2]; at 33.0 µM -17% | [3]; at 1.2 µM -58% | [3]; at 3.7 µM -21% | [3]; at 11.0 µM -19% | [3]; at 33.0 µM 28% | [3]; at 100.0 µM 69% | [4]; at 1.2 µM -25% | [4]; at 3.7 µM -15% | [4]; at 11.0 µM -10% | [4]; at 33.0 µM -1% | [5]; at 1.2 µM -21% | [5]; at 3.7 µM -15% | [5]; [17] 60% | [5]; at 11.0 µM -8% | [5]; at 33.0 µM 16% | [6]; at 1.2 µM -42% | [6]; at 3.7 µM -6% | [6]; [17] 65% | [6]; at 11.0 µM -49% | [6]; at 33.0 µM -33% | [7]; at 1.2 µM -7% | [7]; at 3.7 µM -13% | [7]; at 11.0 µM -14% | [7]; at 33.0 µM 1% | [8]; [17] 9% | [9]; at 1.2 µM 5% | [9]; at 3.7 µM 3% | [9]; at 11.0 µM -1% | [9]; at 33.0 µM 3% | [10]; [17] 24% | [10]; at 50.0 µM 61.1% | [11]; at 1.2 µM -21% | [11]; at 3.7 µM -16% | [11]; [17] 20% | [11]; at 11.0 µM -24% | [11]; at 33.0 µM -8% | [12]; at 1.2 µM -15% | [12]; at 3.7 µM -15% | [12]; at 11.0 µM -22% | [12]; at 33.0 µM 5% | [13]; at 1.2 µM -85% | [13]; at 3.7 µM -70% | [13]; at 11.0 µM -31% | [13]; at 33.0 µM -25% | [14]; at 1.2 µM -53% | [14]; at 3.7 µM -36% | [14]; at 11.0 µM -35% | [14]; at 33.0 µM 4% | [15]; [17] 62% | [16]; at 1.2 µM -15% | [16]; at 3.7 µM -39% | [16]; at 11.0 µM -24% | [16]; at 33.0 µM -15%

Cc1ccc(C)c(C(=N)c2ccccc2Cc2ccccc2)c1
inactive: [1]; at 1.2 µM -5% | [1]; at 3.7 µM 17% | [2]; at 1.2 µM -3% | [2]; at 3.7 µM 10% | [2]; at 11.0 µM 35% | [3]; at 1.2 µM -4% | [3]; at 3.7 µM 2% | [3]; at 11.0 µM 31% | [4]; at 1.2 µM -3% | [4]; at 3.7 µM 37% | [5]; at 1.2 µM -1% | [5]; at 3.7 µM 7% | [5]; [17] 60% | [6]; at 1.2 µM 2% | [6]; at 3.7 µM 12% | [6]; [17] 0% | [7]; at 1.2 µM 0% | [7]; at 3.7 µM 31% | [7]; at 11.0 µM 52% | [8]; [17] 62% | [9]; at 1.2 µM -3% | [9]; at 3.7 µM 6% | [9]; at 11.0 µM 47% | [10]; [17] 18% | [11]; at 1.2 µM 7% | [11]; at 3.7 µM 29% | [11]; [17] 13% | [12]; at 1.2 µM -1% | [12]; at 3.7 µM 42% | [13]; at 1.2 µM 0% | [13]; at 3.7 µM 35% | [14]; at 1.2 µM 8% | [14]; at 3.7 µM 60% | [15]; [17] 45% | [16]; at 1.2 µM -3% | [16]; at 3.7 µM 20% | [16]; at 11.0 µM 67%
active: [1]; at 11.0 µM 70% | [1]; at 33.0 µM 94% | [1]; at 100.0 µM 97% | [2]; at 33.0 µM 90% | [2]; at 100.0 µM 97% | [3]; at 33.0 µM 84% | [3]; at 100.0 µM 94% | [4]; at 11.0 µM 75% | [4]; at 33.0 µM 94% | [4]; at 100.0 µM 97% | [5]; at 11.0 µM 71% | [5]; at 33.0 µM 92% | [5]; [18] 96% | [5]; at 50.0 µM 98.4% | [5]; at 100.0 µM 95% | [6]; at 11.0 µM 72% | [6]; at 33.0 µM 95% | [6]; [18] 94% | [6]; at 50.0 µM 97.3% | [6]; at 100.0 µM 97% | [7]; at 33.0 µM 93% | [7]; at 100.0 µM 98% | [8]; [18] 94% | [8]; at 50.0 µM 97.5% | [9]; at 33.0 µM 95% | [9]; at 100.0 µM 98% | [10]; [18] 93% | [10]; at 50.0 µM 93.4% | [11]; at 11.0 µM 77% | [11]; at 33.0 µM 96% | [11]; [18] 97% | [11]; at 50.0 µM 97.4% | [11]; at 100.0 µM 95% | [12]; at 11.0 µM 78% | [12]; at 33.0 µM 93% | [12]; at 100.0 µM 97% | [13]; at 11.0 µM 80% | [13]; at 33.0 µM 92% | [13]; at 100.0 µM 98% | [14]; at 11.0 µM 86% | [14]; at 33.0 µM 95% | [14]; at 100.0 µM 97% | [15]; [18] 94% | [15]; at 50.0 µM 98.2% | [16]; at 33.0 µM 94% | [16]; at 100.0 µM 96%

— PubChem BioAssay (NCI)
